# PubChem BioAssay AID1645838 (ICCB-Longwood Screening Facility, Harvard Medical School, 2021)
# Screen size: about 2,000 compounds; about 100 (5%) were called active. Cut-off read from the data, not from the text of the source: active = z-score above about 2; inactive = the rest. The entries come from a sample that favours actives as a whole.
# Assay: modulators of mitochondrial supercomplex assembly, cell-based, luminescence, Hoechst nuclei count (AID 1645838);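 note: control cybrid cells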;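 for z-score: higher means more mitochondrial supercomplex formation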
# Conditions: Cells, luminescence/Hoechst cell count ratio, supercomplex reporter; for z-score: stronger effect = higher value; for cell count: measured here: cell number, Hoechst nuclei count
# [1] = library stock concentration (final well concentration not given) 80 uM
# [2] = library stock concentration (final well concentration not given) 400 uM
# [3] = library stock concentration (final well concentration not given) 2 mM
# [4] = library stock concentration (final well concentration not given) 10 mM
# [5] = library stock concentration (final well concentration not given) 46 uM
# [6] = library stock concentration (final well concentration not given) 278 uM
# [7] = library stock concentration (final well concentration not given) 1.67 mM
smiles,measurement,setting,value
Oc1cc(-c2nc(-c3ccccc3)[nH]c2-c2ccncc2)ccc1Cl,outcome,library stock 10 mM,inactive; censored for cell count
same,z-score,[1],-0.487 (inactive)
same,z-score,[2],0.0422 (inactive)
same,z-score,[3],0.88 (inactive)
same,cell count,[1],6330
same,cell count,[2],6400
same,cell count,[3],5020
CN(C)CCOc1ccc(-c2nc(-c3ccc4c(c3)CCC4=NO)c(-c3ccncc3)[nH]2)cc1,outcome,library stock 10 mM,inactive; censored for cell count
same,z-score,[1],-0.227 (inactive)
same,z-score,[2],0.545 (inactive)
same,z-score,[3],2.41 (active)
same,cell count,[1],4650
same,cell count,[2],4190
same,cell count,[3],3060
CS(=O)c1ccc(-c2nc(-c3ccc(F)cc3)c(-c3ccncc3)[nH]2)cc1 (centres undefined),z-score,,-1.15 (inactive)
same,cell count,,5830
NC(N)=NCCCC(NC(=O)COCC(c1ccccc1)c1ccccc1)C(=O)O (centres undefined),z-score,[1],-0.24 (inactive)
same,z-score,[2],-0.0902 (inactive)
same,z-score,[3],-0.0766 (inactive)
same,z-score,[4],0.102 (inactive)
same,cell count,[1],5010
same,cell count,[2],5210
same,cell count,[3],5170
same,cell count,[4],4630
CC(C)OC(=O)CCCC=CCC1C(O)CC(O)C1C=CC(F)(F)COc1ccccc1 (centres undefined),z-score,[1],-0.387 (inactive)
same,z-score,[2],-0.505 (inactive)
same,z-score,[3],-0.421 (inactive)
same,z-score,[4],-0.49 (inactive)
same,cell count,[1],6260
same,cell count,[2],6740
same,cell count,[3],6050
same,cell count,[4],5570
NC(CSCCB(O)O)C(=O)O (centres undefined),z-score,[5],-0.211 (inactive)
same,z-score,[6],-0.0225 (inactive)
same,z-score,[7],-0.355 (inactive)
same,z-score,[4],-0.293 (inactive)
same,cell count,[5],6150
same,cell count,[6],5500
same,cell count,[7],6170
same,cell count,[4],6060
O=C(NOCC1CC1)c1ccc(F)c(F)c1Nc1ccc(I)cc1Cl,outcome,library stock 10 mM,inactive; censored for cell count
same,z-score,[1],0.248 (inactive)
same,z-score,[2],0.901 (inactive)
same,z-score,[3],1.33 (inactive)
same,cell count,[1],4290
same,cell count,[2],3900
same,cell count,[3],3870
Cn1cnc2c(F)c(Nc3ccc(Br)cc3Cl)c(C(=O)NOCCO)cc21,outcome,library stock 10 mM,inactive; censored for cell count
same,z-score,[1],0.846 (inactive)
same,z-score,[2],0.791 (inactive)
same,z-score,[3],2.06 (active)
same,cell count,[1],3770
same,cell count,[2],3780
same,cell count,[3],2320
Cn1cnc2c(F)c(Nc3ccc(Br)cc3F)c(C(=O)NOCCO)cc21,outcome,library stock 10 mM,inactive; censored for cell count
same,z-score,[1],0.694 (inactive)
same,z-score,[2],1.23 (inactive)
same,z-score,[3],1.53 (inactive)
same,cell count,[1],5250
same,cell count,[2],4630
same,cell count,[3],2640
COc1cc(C=C(C#N)C(=O)Nc2nnc(C(F)(F)F)s2)ccc1OCc1ccc(C(F)(F)F)cc1C(F)(F)F,z-score,[5],-0.188 (inactive)
same,z-score,[6],-0.247 (inactive)
same,z-score,[7],-0.448 (inactive)
same,z-score,[4],-0.612 (inactive)
same,cell count,[5],7210
same,cell count,[6],7400
same,cell count,[7],7340
same,cell count,[4],7260
CS(=O)(=O)N1CCN(Cc2cc3nc(-c4cccc5[nH]ncc45)nc(N4CCOCC4)c3s2)CC1,outcome,library stock 10 mM,inactive; censored for cell count
same,z-score,[5],-0.278 (inactive)
same,z-score,[1],0.147 (inactive)
same,z-score,[6],-0.083 (inactive)
same,z-score,[2],0.745 (inactive)
same,z-score,[7],0.769 (inactive)
same,z-score,[3],1.48 (inactive)
same,cell count,[5],5360
same,cell count,[1],3950
same,cell count,[6],4950
same,cell count,[2],3220
same,cell count,[7],2910
same,cell count,[3],2350
Oc1cccc(-c2nc(N3CCOCC3)c3sccc3n2)c1,z-score,,3.96 (active)
same,cell count,,2940
Oc1cccc(-c2nc(N3CCOCC3)c3oc4ncccc4c3n2)c1,z-score,,2.15 (active)
same,cell count,,3000
CC(C)c1ccccc1OC(=O)NCCc1ccc2ccccc2c1,z-score,[5],-0.152 (inactive)
same,z-score,[6],0.0918 (inactive)
same,z-score,[7],-0.615 (inactive)
same,z-score,[4],-0.366 (inactive)
same,cell count,[5],6770
same,cell count,[6],6210
same,cell count,[7],7330
same,cell count,[4],5910
COc1cc(C(=O)N(CCC2CCCN2C)CC(C)=Cc2ccccc2F)cc(OC)c1OC (centres undefined),z-score,[5],0.184 (inactive)
same,z-score,[6],-0.112 (inactive)
same,z-score,[7],0.132 (inactive)
same,z-score,[4],0.652 (inactive)
same,cell count,[5],6990
same,cell count,[6],6820
same,cell count,[7],6680
same,cell count,[4],5820
CC#CCC(C)[C@H](O)/C=C/[C@@H]1[C@H]2C/C(=C\CCCC(=O)O)C[C@H]2C[C@H]1O (some centres undefined),z-score,,-0.395 (inactive)
same,cell count,,5310
OC(COc1cccc2ncccc12)CN1CCN(C2c3ccccc3C3C(c4ccccc42)C3(F)F)CC1 (centres undefined),z-score,[1],0.371 (inactive)
same,z-score,[2],0.508 (inactive)
same,z-score,[3],0.497 (inactive)
same,z-score,[4],-1.87 (inactive)
same,cell count,[1],4630
same,cell count,[2],4580
same,cell count,[3],4340
same,cell count,[4],3800
O=C(c1cccs1)c1ccc(OCCCO)c(Cl)c1Cl,z-score,,-0.51 (inactive)
same,cell count,,5410
CC1CC2OC2C=CC=CC(=O)Cc2c(Cl)c(O)cc(O)c2C(=O)O1 (centres undefined),outcome,library stock 278 µM,inactive; censored for cell count
same,outcome,library stock 1.67 mM,inactive; censored for cell count
same,outcome,library stock 10 mM,inactive; censored for cell count
same,z-score,[5],-0.774 (inactive)
same,cell count,[5],7560
